Source: the supplement of paper PMC6089552
Among all 3,200 compounds or so, about 300 (9.4%) showed activity. The sample holds actives, similar compounds and a random draw of the others, so the mix is not that of the screen.

System: A673/TR/shEF
Experiment: cell viability (LOESS-normalised, relative to median of negative controls) (log2 ratio); higher = more viable cells (less compound effect), active = hit call of the paper (over 3 MAD below the median)
Conditions: treatment time: 72 h
Procedure, shortened: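 Viability of A673/TR/shEF Ewing sarcoma cells was determined by CellTiter-Glo luminescence. The cells, at 1,500 per well in 384-well plates, were grown with or without doxycycline from 24 h before compound addition to switch on EWS-FLI1 shRNA knockdown, then exposed for three days to library compounds at two or more concentrations or to DMSO controls. Signals were LOESS-corrected plate by plate, normalised to the negative-control median and log2-transformed.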

[1] = 0.25 µM, library screen: screen1, EWS-FLI1 expression: high (no doxycycline)
[2] = 0.25 µM, library screen: screen1, EWS-FLI1 expression: low (doxycycline-induced shRNA knockdown)
[3] = 2.5 µM, library screen: screen1, EWS-FLI1 expression: high (no doxycycline)
[4] = 2.5 µM, library screen: screen1, EWS-FLI1 expression: low (doxycycline-induced shRNA knockdown)
[5] = 0.25 µM, library screen: screen2, EWS-FLI1 expression: high (no doxycycline)
[6] = 0.25 µM, library screen: screen2, EWS-FLI1 expression: low (doxycycline-induced shRNA knockdown)
[7] = 2.5 µM, library screen: screen2, EWS-FLI1 expression: high (no doxycycline)
[8] = 2.5 µM, library screen: screen2, EWS-FLI1 expression: low (doxycycline-induced shRNA knockdown)
[9] = 0.103 µM, library screen: screen3, EWS-FLI1 expression: high (no doxycycline)
[10] = 0.103 µM, library screen: screen3, EWS-FLI1 expression: low (doxycycline-induced shRNA knockdown)
[11] = 0.308 µM, library screen: screen3, EWS-FLI1 expression: high (no doxycycline)
[12] = 0.308 µM, library screen: screen3, EWS-FLI1 expression: low (doxycycline-induced shRNA knockdown)
[13] = 0.926 µM, library screen: screen3, EWS-FLI1 expression: high (no doxycycline)
[14] = 0.926 µM, library screen: screen3, EWS-FLI1 expression: low (doxycycline-induced shRNA knockdown)
[15] = 2.8 µM, library screen: screen3, EWS-FLI1 expression: high (no doxycycline)
[16] = 2.8 µM, library screen: screen3, EWS-FLI1 expression: low (doxycycline-induced shRNA knockdown)
[17] = 8.3 µM, library screen: screen3, EWS-FLI1 expression: high (no doxycycline)
[18] = 8.3 µM, library screen: screen3, EWS-FLI1 expression: low (doxycycline-induced shRNA knockdown)
[19] = 25 µM, library screen: screen3, EWS-FLI1 expression: high (no doxycycline)
[20] = 25 µM, library screen: screen3, EWS-FLI1 expression: low (doxycycline-induced shRNA knockdown)
[21] = 0.025 µM, library screen: screen2, EWS-FLI1 expression: high (no doxycycline)
[22] = 0.025 µM, library screen: screen2, EWS-FLI1 expression: low (doxycycline-induced shRNA knockdown)
[23] = 25 µM, library screen: screen2, EWS-FLI1 expression: high (no doxycycline)
[24] = 25 µM, library screen: screen2, EWS-FLI1 expression: low (doxycycline-induced shRNA knockdown)

Measured: cell viability (log2)

CC(=O)O[C@H]1CC[C@]2(C)C3=CC(=O)[C@@]4(C)C(C[C@@H]5OC6(OCC(C)CC6Br)[C@@H](C)[C@@H]54)C3CC[C@H]2C1 (some centres undefined)
inactive: [1] 0.0329 | [2] 0.0911 | [3] 0.172 | [4] 0.139

CC(C)(C)OC(=O)C(C)(N)c1ccc(Cl)cc1 (centres undefined)
inactive: [5] 0.157 | [6] 0.0841 | [7] 0.151 | [8] 0.141

CCN(CCO)CCCOc1ccc2c(Nc3cc(CC(=O)Nc4cccc(F)c4)[nH]n3)ncnc2c1
active: [9] -0.49 | [11] -0.395 | [13] -0.452 | [15] -0.473 | [16] -0.112 | [17] -0.446 | [19] -0.681
inactive: [10] -0.0648 | [12] -0.00388 | [14] -0.0458 | [18] -0.0257 | [20] -0.0482

C#Cc1cccc(Nc2ncnc3cc(OCCOC)c(OCCO)cc23)c1
inactive: [9] -0.021 | [10] 0.0228 | [11] -0.00557 | [12] 0.0307 | [13] -0.00846 | [14] 0.063 | [15] 0.0648 | [16] 0.0201 | [17] -0.0295 | [18] 0.0604 | [19] -0.0784 | [20] -0.0862

O=C(CSc1nc2ccccc2[nH]1)c1ccc(OC(F)F)cc1
inactive: [1] 0.0646 | [2] 0.0338 | [3] 0.169 | [4] -0.104

CN1CCN(CC(=O)N2c3ccccc3Sc3ccccc32)CC1
inactive: [1] 0.172 | [2] 0.134 | [3] 0.173 | [4] 0.343

CNC(=O)c1c(F)cccc1Nc1nc(Nc2cc3c(cc2OC)CCN3C(=O)CN(C)C)nc2[nH]ccc12
active: [11] -0.215 | [13] -0.468 | [15] -0.729 | [16] -0.119 | [17] -0.785 | [18] -0.103 | [19] -1.04 | [20] -0.185
inactive: [9] -0.00474 | [10] 0.0229 | [12] -0.0133 | [14] -0.047

CCOC(=O)C1=C(C)N=C2SC(C)C(=O)N2C1c1ccc(OC)cc1 (centres undefined)
inactive: [1] 0.148 | [2] 0.0319 | [3] 0.107 | [4] 0.0438

NC(C(=O)O)c1cccc(O)c1 (centres undefined)
inactive: [5] 0.144 | [6] 0.0441 | [7] 0.145 | [8] 0.0975

C[C@@H]1CC[C@@]23CCC4(C)[C@@](C=CC5[C@@]6(C)CC[C@H](O)C(C)(C)C6CC[C@]54C)(OC2=O)C3[C@H]1C (some centres undefined)
inactive: [1] 0.00363 | [2] -0.0167 | [3] 0.0828 | [4] -0.0285

COCCOC(=O)C1=C(C)NC(=S)NC1c1ccccc1 (centres undefined)
inactive: [1] 0.0342 | [2] 0.00808 | [3] 0.0869 | [4] 0.0951

C=C(C)C1Cc2c(cc3oc(CO)cc(=O)c3c2O)O1 (centres undefined)
inactive: [1] 0.0482 | [2] -0.012 | [3] 0.067 | [4] 0.013

CC[C@@]1(O)C(=O)OCc2c1cc1n(c2=O)Cc2cc3c(CN(C)C)c(O)ccc3nc2-1
inactive: [10] -0.0171
active: [9] -0.373 | [11] -1.79 | [12] -0.321 | [13] -2.4 | [14] -0.459 | [15] -3.72 | [16] -0.844 | [17] -4.21 | [18] -1.11 | [19] -4.26 | [20] -1.44

CC[C@@]1(O)C(=O)OCc2c1cc1n(c2=O)Cc2cc3cc(O)ccc3nc2-1
active: [1] -1.78 | [2] -0.267 | [3] -4.23 | [4] -1.06

CCc1c2c(nc3ccc(OC(=O)N4CCC(N5CCCCC5)CC4)cc13)-c1cc3c(c(=O)n1C2)COC(=O)[C@]3(O)CC
inactive: [9] 0.00275 | [10] 0.0626 | [11] -0.0633 | [12] 0.00509 | [14] 0.026
active: [13] -0.241 | [15] -1.31 | [16] -0.173 | [17] -1.95 | [18] -0.414 | [19] -2.57 | [20] -0.647

C=CC(C)(O)CC/C=C(\C)CCC=C(C)C (centres undefined)
inactive: [1] 0.0873 | [2] 0.0984 | [3] 0.22 | [4] 0.113

COc1cc(OC)c(C2NC(=S)NC(C)=C2C(=O)Nc2ccccc2Cl)cc1OC (centres undefined)
inactive: [1] 0.0713 | [2] 0.0952 | [3] 0.0303 | [4] 0.0128

CC(C)C[C@H](NC(=O)OCC1c2ccccc2-c2ccccc21)C(=O)O
inactive: [1] 0.0635 | [2] 0.0579 | [3] 0.116 | [4] -0.00318

CC(C)CCCC(C)C1CCC2C3CCC4CC(=O)CCC4(C)C3CCC12C (centres undefined)
inactive: [1] 0.027 | [2] 0.0292 | [3] 0.169 | [4] 0.017

C/C1=C\CC/C(C)=C/CC(C)(C)/C=C/C1
inactive: [1] 0.0853 | [2] 0.0875 | [3] 0.112 | [4] 0.0862

Cc1ccc(C(C)C)cc2c(C)ccc1-2
inactive: [1] 0.0556 | [2] -0.0467 | [3] 0.0686 | [4] 0.0228

C=C1CCC2C(CC2(C)C)C(=C)CCC1=NO (centres undefined)
inactive: [1] 0.105 | [2] 0.00367 | [3] 0.133 | [4] 0.0769

CC(C)=CCc1c(O)cc(C)oc1=O
inactive: [1] 0.0912 | [2] -0.0147 | [3] 0.109 | [4] -0.0401

O=c1[nH]cc(F)c(=O)[nH]1
inactive: [21] 0.207 | [22] 0.0564 | [9] 0.0782 | [10] 0.0161 | [1] 0.0591 | [2] -0.00519 | [5] 0.172 | [6] 0.0764 | [11] 0.113 | [12] 0.0726 | [13] 0.13 | [14] 0.0535 | [3] 0.0991 | [4] 0.0157 | [7] 0.104 | [8] 0.00707 | [15] 0.139 | [16] 0.018 | [17] 0.0774 | [18] 0.0748 | [24] -0.051 | [19] -0.0664 | [20] -0.00616
active: [23] -0.375

CN1C[C@H](O)[C@@H](O)[C@H](O)[C@H]1CO
inactive: [5] -0.0352 | [6] 0.0677 | [7] 0.0611 | [8] 0.0287

CCC1(c2ccccc2)C(=O)NCNC1=O
inactive: [9] 0.0813 | [10] 0.0528 | [1] 0.0645 | [2] 0.0903 | [5] 0.00606 | [6] 0.00378 | [11] 0.122 | [12] 0.128 | [13] 0.168 | [14] 0.0786 | [3] 0.179 | [4] 0.204 | [15] 0.146 | [16] 0.0526 | [17] 0.0966 | [18] 0.0601 | [19] 0.121 | [20] 0.121
active: [7] -0.197 | [8] -0.337

CCC1(c2ccccc2)NC(=O)N(C)C1=O (centres undefined)
inactive: [1] 0.0606 | [2] 0.0208 | [3] 0.107 | [4] 0.103

O=C1NC(=O)C(c2ccccc2)(c2ccccc2)N1
inactive: [9] 0.0587 | [10] -0.0104 | [1] 0.0952 | [2] 0.161 | [5] 0.143 | [6] 0.0547 | [11] 0.0798 | [12] 0.0371 | [13] 0.05 | [14] 0.0456 | [3] 0.145 | [4] 0.128 | [7] 0.044 | [8] 0.0796 | [15] 0.0207 | [16] 0.0711 | [17] -0.00351 | [18] 0.0628 | [19] 0.0771 | [20] 0.0956

N#Cc1c2c(c(NCCCO)n3c1nc1ccccc13)CCC2
inactive: [1] 0.146 | [2] 0.012 | [3] 0.0888 | [4] -0.0597

COc1cc(O)c2c(=O)cc(C)oc2c1CC=C(C)C
inactive: [1] 0.113 | [2] 0.0803 | [3] 0.117 | [4] 0.16

COc1ccc(C(=O)c2ccc(O)cc2O)c(O)c1
inactive: [1] 0.0224 | [2] 0.0701 | [3] 0.116 | [4] 0.108

COc1ccc(CN2CCN(Cc3cccc([N+](=O)[O-])c3)CC2)cc1OC
inactive: [1] 0.0511 | [2] 0.032 | [3] 0.111 | [4] 0.138

COc1cc2c(cc1OC)-c1cc3ccc(OC)c(OC)c3c[n+]1CC2
inactive: [1] 0.021 | [2] 0.0361 | [3] -0.0191 | [4] 0.0646

COc1ccc2c(=O)c(-c3cc4c(cc3OC)OCO4)coc2c1
inactive: [1] 0.0588 | [2] -0.078 | [3] 0.0766 | [4] 0.0171

COc1ccc2cc3[n+](cc2c1OC)CCc1cc2c(cc1-3)OCO2
inactive: [21] 0.0792 | [22] 0.0888 | [1] 0.0876 | [2] 0.0916 | [5] 0.139 | [6] 0.0365 | [3] -0.0264 | [4] 0.141 | [8] -0.00212
active: [7] -0.318 | [23] -1.53 | [24] -0.365

COC1=CC(=O)C(O)=C/C1=C/C=C/c1ccccc1
inactive: [1] 0.0854 | [2] 0.141 | [3] 0.097 | [4] 0.125
